# Only a selection was taken, and hits are over-represented in it overall.
# U2OS ROS induce = ROS inducers in U2OS cancer cells, primary screen, cell-based, H2DCF-DA fluorescence; ROS induction (% of piperlongumine), % at 10 µM; 46,000 tested, 2% active; U2OS ROS induction; in the data active means ROS induction above about 79%, passing the limit was not always enough;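 further: 0% = DMSO vehicle median and 100% = reference compound median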
# * marks the source's active call; other numbers are inactive results.
SMILES,U2OS ROS induce
COc1ccc(CCNC(=O)Nc2ccc(Cl)cc2)cc1OC,-14
C[C@H]1CN([C@@H](C)CO)C(=O)c2cccc(NC(=O)c3cnccn3)c2O[C@@H]1CN(C)Cc1ccc(-c2ccccc2)cc1,118*
O=c1n(CCCN2CCN(c3cccc(Cl)c3)CC2)nc2ccccn12,-1
O=C(NCc1cccs1)c1cc(=O)n(Cc2ccc(Cl)cc2)c2ccccc12,-9
S=C(NC1CCCCC1)N(Cc1ccccc1)CC1CC=CCC1 (stereo unspecified),39
CN(C(=O)CSc1nc(N)c2c3c(sc2n1)CSC(C)(C)C3)c1ccccc1,122*
Cc1[nH]n(-c2ccccc2)c(=O)c1/C=C1\SC(=S)N(Cc2ccccc2)C1=O,19
N#CC1=C(N)C(C#N)(C#N)C2(C(=O)N(Cc3ccccc3)c3ccccc32)C2CCCC=C12 (stereo unspecified),127*
C=CCNC(=O)c1c(C)cc(C)cc1C,19
C[C@@H]1CN([C@H](C)CO)C(=O)c2cccc(NS(=O)(=O)c3cn(C)cn3)c2O[C@H]1CN(C)Cc1ccc(Cl)c(Cl)c1,-9
CCCC(C)NC(=O)N1CCOCC1 (stereo unspecified),53
C[C@@H]1CN([C@H](C)CO)C(=O)Cc2cc(NC(=O)Nc3ccc(F)cc3)ccc2O[C@H]1CN(C)Cc1ccc(C(=O)Nc2ccccc2N)cc1,7
Cc1ccc(S(=O)(=O)Nc2ccc3c(c2)C(=O)N([C@@H](C)CO)C[C@H](C)[C@@H](CN(C)C(=O)Nc2ccccc2)O3)cc1,109*
C[C@H]1CN([C@@H](C)CO)C(=O)Cc2cc(NC(=O)CCN3CCOCC3)ccc2O[C@@H]1CN(C)Cc1ccc(Cl)c(Cl)c1,90*
N#CCSc1ccc2nnc(CCNS(=O)(=O)c3ccccc3)n2n1,10
C[C@H]1CN([C@@H](C)CO)C(=O)Cc2cc(NC(=O)Cc3cn(C)c4ccccc34)ccc2O[C@@H]1CN(C)Cc1ccc(Oc2ccccc2)cc1,35
O=C(C1=CCN(S(=O)(=O)c2ccccc2)CC1)N1CCCCC1,17
C[C@H]1CN([C@@H](C)CO)C(=O)Cc2cc(NC(=O)Cc3cn(C)c4ccccc34)ccc2O[C@H]1CN(C)Cc1ccc(Oc2ccccc2)cc1,0
O=C(NCC1COc2ccccc2O1)c1cc2c(s1)-c1ccccc1OC2 (stereo unspecified),1
CC(=O)N1CCOc2cc(S(=O)(=O)N3CCCCC3C)ccc21 (stereo unspecified),-4
COc1cccc(C(=O)Nc2cccc(OCC(=O)O)c2)c1,-21
COC(=O)CCCCCCC(=O)N/N=C/c1c(F)c(F)c(F)c(F)c1F,266*
Cc1cc(C)c2c(n1)sc1c(=O)n(/N=C/c3ccccc3)cnc12,27
COc1ccccc1-c1nn(CCC(=O)NC2CCCC2)c2nc(C)cc(C)c12,-5
CCN(CC)c1ccc2cc(C(N)=O)c(=Nc3ccc(F)cc3)oc2c1,4
SMILES,U2OS ROS induce
COc1ccc(OC)c2c(N3CCOCC3)cc(C(F)(F)F)nc12,-17
CCCC(=O)NCc1nc2ccccc2n1C(C)c1ccccc1 (stereo unspecified),-3
CC(=O)NC(=O)C1C=C2C=CC=CC2OC1=Nc1ccc(Cl)cc1 (stereo unspecified),16
CC1=C/C(=C\N(C)c2ccccc2)C(=O)S1,23
C[C@H]1CN([C@@H](C)CO)C(=O)c2cccc(NC(=O)Nc3ccc4c(c3)OCO4)c2O[C@@H]1CN(C)Cc1ccc2c(c1)OCO2,9
CCN1C(=S)NC2c3cc(Br)ccc3OC1(C)C2C(=O)Nc1ccc(Cl)cc1 (stereo unspecified),-4
CCC(C)NC(=O)c1ccc2c(=O)n(Cc3ccc(OC)cc3)c(=O)[nH]c2c1 (stereo unspecified),9
Cc1ccc(N=Cc2cc3ccccc3nc2Cl)cc1Cl,42
Cc1cccc(C)c1NC(=O)CC1C(=O)N(Cc2ccccc2)C(C)c2nc3ccccc3n21 (stereo unspecified),12
Cc1ccc(S(=O)(=O)Nc2ccc3c(c2)C(=O)N([C@H](C)CO)C[C@H](C)[C@@H](CN(C)Cc2ccc(Oc4ccccc4)cc2)O3)cc1,29
C[C@H]1CN([C@@H](C)CO)C(=O)c2cc(NC(=O)Nc3ccc(C(F)(F)F)cc3)ccc2O[C@@H]1CN(C)C(=O)Nc1ccc2c(c1)OCO2,31
C[C@@H]1CCCCO[C@@H](CN(C)S(=O)(=O)c2cccs2)[C@@H](C)CN([C@H](C)CO)C(=O)c2cc(NS(=O)(=O)c3ccccc3)ccc2O1,20
C=CCN1C(=O)[C@]2(O[C@H](CCn3cc(CCO)nn3)[C@@H]([Si](C)(C)c3ccc(OC)cc3)[C@@H]2C)c2cc(N3C(=O)c4cccc5cccc3c45)ccc21,97*
COc1ccc(-c2nnc(SCC(=O)c3ccc(F)cc3)n2-c2ccccc2)cc1OC,15
C[C@@H]1CCCCO[C@H](CN(C)C(=O)NC2CCCCC2)[C@@H](C)CN([C@H](C)CO)C(=O)c2cc(NS(=O)(=O)c3cccs3)ccc2O1,84*
CCOc1ccc(S(=O)(=O)N(CC(=O)N2CCC(C)CC2)c2ccccc2)cc1,-5
Cc1nc2c(=O)oc3ccccc3c2n1-c1ccccc1,29
C=CCN1C(=O)/C(=C/c2cc(C)n(CCOC)c2C)C(=O)NC1=S,102*
Cc1ccc(S(=O)(=O)c2cn(Cc3cccc(Cl)c3)c3cc4c(cc3c2=O)OCO4)cc1,98*
O=C(/C=C/c1ccc(Cl)cc1Cl)NCC1CCCO1 (stereo unspecified),-8
Cc1noc(C)c1S(=O)(=O)N(C)C[C@H]1OCCCC[C@@H](C)Oc2ccc(NS(=O)(=O)c3ccc(Cl)cc3)cc2C(=O)N([C@H](C)CO)C[C@@H]1C,110*
CNc1sc(S(C)(=O)=O)nc1S(=O)(=O)c1ccc(C)cc1,0
O=C(CN1C(=O)c2ccccc2S1(=O)=O)Nc1ccc(Cl)cc1,-9
COC(=O)CN1C(c2ccccc2)=Nc2ccc(C)cc2C1c1ccccc1 (stereo unspecified),-13
CC(=O)N/C(=C\c1ccccc1)C(=O)NC1CCCCC1C (stereo unspecified),-3
SMILES,U2OS ROS induce
CCc1cc(=O)oc2cc(C)cc(OCC(=O)C(C)(C)C)c12,73
CSc1nc(COc2ccc(C(C)(C)C)cc2)nc(N)c1C#N,-4
CCc1ccc2ncc(S(=O)(=O)c3ccccc3)c(N3CCCC3)c2c1,22
COc1cc(O)cc2c1C(=O)OC(C)C2 (stereo unspecified),17
O=C(Nc1cccc(Br)c1)C1C(c2ccccc2)=C1c1ccccc1,37
COc1ccc(S(=O)(=O)Nc2ccc3c(c2)C(=O)N([C@@H](C)CO)C[C@H](C)[C@@H](CN(C)Cc2ccc(-c4ccccc4)cc2)O3)cc1,128*
Cc1oc(S(=O)(=O)N2CCCC2)cc1C(=O)NCc1ccc2c(c1)OCO2,-5
C=CCNC(=O)[C@@H]1[C@H]2C(=O)O[C@H](c3ccccc3)[C@H](c3ccccc3)N2[C@H](c2ccccc2OCCO)[C@@]12C(=O)Nc1ccc(C#CCNC(N)=O)cc12,11

# Source: PubChem BioAssay (Broad Institute)
